The list shows a part of the results. Unmarked numbers belong to inactive results. The source made the active and inactive calls. Cut-off read from the data, not from the text of the source: active = IC50 below about 80 µM; inactive = the rest.
experiment: isolated mitochondria fluorescence counter-assay – biochemical, uHTS hits, counter-screen for MPTP inhibitor project, dose response (AID 651564); conditions: isolated mitochondria counterscreen, fluorescence read-out

Row | SMILES | IC50
1 | N=c1n(Cc2ccc(Cl)cc2)c2ccccc2n1CC(O)c1ccco1 (stereo not drawn) | 13.1 µM (active)
2 | NC(N)=N/N=C/c1ccc(Cl)c([N+](=O)[O-])c1 | 71.5 µM (active)
3 | Brc1ccc(CSc2ccc(-c3ccco3)nn2)cc1 | > 80 µM
4 | Cc1ccc2c(c1)C1CN(C)CCC1N2S(=O)(=O)c1ccc(Oc2ccc([N+](=O)[O-])cc2)cc1 (stereo not drawn) | > 80 µM
5 | O=C(c1ccc(Cl)cc1)c1ccc(OCC(O)CN2CCCCC2)cc1 (stereo not drawn) | 34.8 µM (active)
6 | Clc1ccc(-c2cc(C3CCNCC3)[nH]n2)c(Cl)c1 | > 80 µM
7 | O=C(Nc1cccc(-c2cccc(Cl)c2)c1)C1CCN(C2CCC2)CC1 | 33.6 µM (active)
8 | O=C(NC1CCN(Cc2ccccc2)CC1)c1cc(Br)c(Br)[nH]1 | > 80 µM
9 | CCCCOC(=O)CNc1nnc(SCC(=O)OCC)[nH]c1=O | > 80 µM
10 | CC1(C)CC(=O)c2sc(N)nc2C1 | > 80 µM
11 | O=C(COC(=O)c1ccccc1NC(=O)c1ccco1)Nc1ccc2c(c1)OC(F)(F)O2 | 10.7 µM (active)
12 | Cc1nn(Cc2ccccc2)c2c1C(c1ccccc1)C(C#N)=C(N)O2 (stereo not drawn) | 69.8 µM (active)
13 | CN(C)Cc1ccc(F)cc1Sc1cc(Cl)ccc1Cl | 69.1 µM (active)
14 | Fc1ccc(N2N=C(c3cccs3)CC2c2ccco2)c(F)c1 (stereo not drawn) | > 80 µM
15 | CCCC[C@@H]1CN=C(N)N1CCc1cc(C(F)(F)F)cc(C(F)(F)F)c1 | 28.5 µM (active)
16 | COc1ccc2sc(N(CCCN(C)C)C(=O)c3ccc(S(=O)(=O)N(C)C4CCCCC4)cc3)nc2c1 | 66.5 µM (active)
17 | COCCn1c(CN2CCC(Cc3ccccc3)CC2)nc2c1c(=O)n(C)c(=O)n2C | 5.73 µM (active)

Row | SMILES | IC50
18 | CCCCCCCCCCCCN1C(=O)CSC1c1cccnc1 (stereo not drawn) | 12 µM (active)
19 | CCNCCC(=O)N1c2ccccc2Sc2ccc(NC(=O)OCC)cc21 | > 80 µM
20 | FC(F)(F)COc1nc(N2CCCCC2)nc(N2CCNCC2)n1 | > 80 µM
21 | CN1CCC[C@@H]1CCO[C@](C)(c1ccccc1)c1ccc(Cl)cc1 | > 80 µM
22 | Cc1cc(C)c(NC(=O)C[N+](C)(C)CC(O)COc2cccc3ccccc23)c(C)c1 (stereo not drawn) | 47.5 µM (active)
23 | C[C@@H](CN1CCC[C@H]1CN1C(N)=NC[C@@H]1Cc1ccccc1)N1C[C@@H](Cc2ccccc2)N(CCCC2CCCC2)C1=N | 16.3 µM (active)
24 | CCCCc1nc(NCCN)c(C#N)c2c1CSC(C)(C)C2 | > 80 µM
25 | CCCCOc1ccc(CSC(=N)N)cc1[N+](=O)[O-] | > 80 µM
26 | CN(C)Cc1ccccc1C1(O)c2ccccc2CSc2ccccc21 (stereo not drawn) | > 80 µM
27 | NC[C@H](Cc1ccccc1)NCCc1cc(C(F)(F)F)cc(C(F)(F)F)c1 | 52.7 µM (active)
28 | O=C(Nc1cccc(C(F)(F)F)c1)c1ccc(N2CCNCC2)c([N+](=O)[O-])c1 | > 80 µM
29 | COc1ccc(/C=C(/CC(=O)Nc2ccc(C)cc2)c2nc3ccccc3s2)cc1 | > 80 µM
30 | CCCC(C(=O)OCCN(CC)CC)(c1ccccc1)c1ccccc1 | 77.1 µM (active)
31 | CCOC(=O)c1c(NC(=O)CSc2cn(CC)c3ccccc23)sc2c1CCC2 | > 80 µM
32 | Cc1ccc(-c2noc(CCC(=O)Nc3ccccc3N3CCN(C)CC3)n2)cc1 | > 80 µM
33 | CCCc1[nH]nc2c1C(c1c(C)nn(-c3ccccc3)c1Cl)C(C#N)=C(N)O2 (stereo not drawn) | > 80 µM

— PubChem BioAssay AID651564 (Sanford-Burnham Center for Chemical Genomics, 2012)
